Only some compounds are listed: those with a hit (about 0.89% of all), similar ones and a draw of the others.
CIT2 TOR yeast: yeast TOR pathway CIT2-GFP modulation; S. cerevisiae CIT2-GFP strain, flow cytometry, 3 h; 100 means same as DMSO wells; actives 0.065% (n = 320,000); GFP response vs DMSO, % at 10 µM; AID 2029;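 active = GFP response relative to DMSO above a set limit, near the screen mean plus 3 SD, cut at about 150% in these data; inconclusive = Fewer than 70 cells measured for a yeast strain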;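 also: ratio of well median GFP fluorescence to mean of DMSO wells on the plate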
LAP4 TOR yeast: alters LAP4-GFP fluorescence in TOR pathway yeast screen. S. cerevisiae LAP4-GFP multiplex, flow cytometry GFP, 3 h; median GFP as percent of DMSO wells. GFP response vs DMSO, % at 10 µM. actives 0.34% (n = 320,000). AID 2023;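 active = GFP response vs DMSO above a set limit, about the screen mean plus 3 SD, cut at about 150% in these data; inconclusive = under 70 cell events counted for the yeast strain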
RPL19A-GFP yeast: alters RPL19A-GFP fluorescence in TOR pathway yeast screen | S. cerevisiae RPL19A-GFP strain, flow cytometry, 3 h; hits give low values | percent response vs DMSO, % at 10 µM | actives 0.3% (n = 330,000);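 active = percent response vs DMSO below 50%; inconclusive = fewer than 70 events counted for the yeast strain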;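 also: median channel GFP fluorescence of the barcoded RPL19A-GFP strain; ratio of sample median GFP to plate DMSO average so 100% = DMSO; lower means less RPL19A-GFP as with rapamycin TOR inhibition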
MEP2 TOR yeast: alters MEP2-GFP fluorescence in TOR pathway yeast screen. S. cerevisiae MEP2-GFP strain, flow cytometry GFP, 3 h; 100% = DMSO control level. GFP response vs DMSO, % at 10 µM. actives 0.51% (n = 330,000);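 active = GFP response versus DMSO above a set limit, roughly screen mean plus 3 SD, cut at about 180% in these data; inconclusive = fewer than 70 cells counted for a yeast strain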;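 also: median GFP fluorescence of the barcode-gated MEP2-GFP cells per well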
AGP1-GFP MLPCN: yeast TOR pathway AGP1-GFP modulation | GFP response vs DMSO, % at 10 µM | AID 2066 | actives 0.02% (n = 320,000) | S. cerevisiae AGP1-GFP multiplex flow cytometry, 3 h; GFP as percent of DMSO wells;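 active = GFP response relative to DMSO above a set limit, near screen average plus 3 SD, cut at about 150% in these data; inconclusive = fewer than 70 cells counted for the yeast strain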;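 also: median GFP channel fluorescence of the gated AGP1 strain per well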
Active calls of the source: *; ? = inconclusive; / = no result given; [ ] = another dose, or the depositor's remark.

SMILES	CIT2 TOR yeast	LAP4 TOR yeast	RPL19A-GFP yeast	MEP2 TOR yeast	AGP1-GFP MLPCN
COc1cccc(NC(=O)/C=C/c2ccc([N+](=O)[O-])cc2)c1	105	113	70	193*	21
O=C(NCc1n[nH]c(=S)n1-c1cccc(C(F)(F)F)c1)c1ccc(S(=O)(=O)N2CCCCC2)cc1	?	59	26*[may fluoresce violet]	221*[may fluoresce violet]	?
O=C(Nc1cccnc1)c1c(O)c2cccc3c2n(c1=O)CC3	?	38	49*[may fluoresce violet]	150	?
COc1ccnc(Oc2ccc(Cl)cc2)c1C#N	100	104	100	103	101
N=c1c(C(=O)NCC2CCCO2)cc2c(=O)n3ccccc3nc2n1Cc1cccnc1 (stereo not given)	?	?	14*[may fluoresce violet]	?	?
Cc1nnc(NC(=O)CSc2nnc(Cc3cccn3C)n2-c2cccc(C(F)(F)F)c2)s1	93	94	97	96	96
Cc1ccc2cc3cc(C(=O)NC4CC4)oc3nc2c1	78	108	83	107	81
COCCNC(=O)C(c1ccc(C)cc1)N(Cc1ccccc1)C(=O)CCC(=O)Nc1ccccn1 (stereo not given)	113	96	96	93	94
COc1ccc(C2(CNC(=O)C(=O)Nc3ccc(C)cc3)CCOCC2)cc1	97	98	99	101	94
C=C1CCN([C@H](C(=O)OCc2ccc(C)cc2)C(C)C)S(=O)(=O)c2ccccc21	91	106	94	95	85
O=C(Nc1ccc(OC(F)(F)F)cc1)C1=NCCN1	99	94	100	91	101
O=C(Nc1ccnn1C1CCN(C(=O)c2ccccc2C(F)(F)F)CC1)C1CC1	107	103	100	106	106
CCn1cc([N+](=O)[O-])c(=O)c2cc(F)c(N3CCOCC3)cc21	?	65	61	255*[may fluoresce violet]	?
COc1ccccc1CCC(=O)N(C)C1CCCN(Cc2ccccc2F)C1 (stereo not given)	100	93	101	103	95
O=C(NCc1cccs1)c1cc(-c2ccccc2)nc2ccccc12	83	73	101	88	88
CC(=O)Nc1ccc(C2(c3ccc(NC(C)=O)cc3)NC(=O)c3ccccc32)cc1	100	91	99	103	102
Cc1c(C(c2ccc(O)cc2)c2c(C)n(C)n(-c3ccccc3)c2=O)c(=O)n(-c2ccccc2)n1C	97	100	96	97	94
CC(OC(=O)c1nn(C)c(=O)c2ccccc12)C(=O)NC1CCCCC1C (stereo not given)	102	101	100	99	110
C=C(C)C1CC=C(C)/C(=N/NC(=O)CNc2ccc(OCC)cc2)C1 (stereo not given)	?	104	59	207*[may fluoresce violet]	?
CCOc1ccc(NC2=C(OC)C(=O)c3ccccc3C2=O)cc1	89	93	98	101	88
COc1ccc(NC(=O)C2CCN(C(=O)C3CC(=O)N(c4ccc(C)cc4)C3)CC2)c(OC)c1 (stereo not given)	105	96	102	102	102
O=c1oc(Nc2ccccc2F)nc2ccccc12	94	107	87	99	90
Cc1cccc(C)c1NC(=O)COc1cccc(/C=N/NC(=O)C(=O)NCc2ccccc2)c1	97	97	95	103	99
CN(C)c1cc[n+](CC(=O)Nc2ccc(Cl)c([N+](=O)[O-])c2)cc1	?	77	42*[may fluoresce violet]	191*[may fluoresce violet]	?
Nc1nc(-c2ccc3c(c2)CCCC3)c(CC(=O)O)s1	?	91	32*[may fluoresce violet]	719*[may fluoresce violet]	30
SMILES	CIT2 TOR yeast	LAP4 TOR yeast	RPL19A-GFP yeast	MEP2 TOR yeast	AGP1-GFP MLPCN
CCCCn1nc(-c2ccccc2)c2nc3ccccc3nc21	?	93	17*[may fluoresce violet]	426*[may fluoresce violet]	?
CCC(=O)N/C(N)=N/c1nc2ccccc2o1	92	176*	87	110	100
O=C(ONC1=NCCCCC1)c1ccc(Cl)cc1	?	179*[may fluoresce violet]	/	351*[may fluoresce violet]	44
COC(=O)c1c(-c2ccccc2OC)sc2ccccc12	94	104	93	94	95
CCOC(=O)C1CCN(S(=O)(=O)c2c(Cl)ccc3nonc23)CC1	81	151*	105	114	100
NC(=O)c1cc2ccc(O)cc2oc1=NCc1ccccc1	?	91	47*[may fluoresce violet]	149	/
O=c1cc(O)nc(SCc2ccc(Cl)cc2)[nH]1	?	105	57	352*[may fluoresce violet]	18
O=C1/C(=C/c2ccccn2)COc2ccccc21	62	152*	97	91	79
O=C(O)Cc1sc(Nc2ccc(F)cc2)nc1-c1cccs1	62	195*	80	96	66
CC(C)(C)c1cc(C(C)(C)C)n(-c2ccccc2)n1	102	93	105	108	99
CCc1ccc2nc(N3C(=O)C(O)=C(C(=O)c4ccco4)C3c3cccs3)sc2c1 (stereo not given)	102	105	103	105	104
C=CCN=C1CC(C)(C)CC(=O)/C1=C(\O)c1ccccc1	99	100	106	106	109
O=C(COc1ccc(Cl)cc1Cl)NCCSc1ccc(Cl)cc1	?	74	54	212*[may fluoresce violet]	?
CCOC(=O)c1cnc(-c2ccccc2)nc1Oc1cccc(Cl)c1	?	90	65	196*[may fluoresce violet]	24
COCCCNc1ccnc2c(Cl)cccc12	?	84	60	182*[may fluoresce violet]	/
Clc1ccccc1N=C1NN=C(c2cccs2)CS1	90	155*	92	96	93
CCOC(=O)c1cc2occc2n1Cc1ccc(F)cc1	?	89	93	?	97
CCCCNC(=O)c1ccc2c(SCC(=O)O)c3c(nc2c1)CCCC3	103	110	104	185*	98
CN(C)c1ccc(/C=C2\SC(=O)N(CC(O)Cn3c4ccccc4c4ccccc43)C2=O)cc1 (stereo not given)	119	108	108	123	111
N#C/C(=C\Nc1ccc(Cl)cn1)S(=O)(=O)c1ccccc1	96	98	92	98	99
CCCC(NC(=O)CCc1c(C)c2cc3c(-c4ccccc4)coc3cc2oc1=O)C(=O)O (stereo not given)	?	100	65	288*[may fluoresce violet]	?
CCC(c1nnnn1C(C)(C)C)N(Cc1ccco1)Cc1cc2cccc(C)c2[nH]c1=O (stereo not given)	?	98	54	350*[may fluoresce violet]	?
O=[N+]([O-])c1ccccc1/C=C/CN1CCSCC1	93	101	97	96	95

Screens from PubChem BioAssay.
